The text below walks through data of PubChem BioAssay AID1345083 (National Center for Advancing Translational Sciences (NCATS), 2018).

The structures appear in SMILES notation. Hit rate of the full screen: of about 94,000 compounds, about 6,200 (6.6%) were called active. Another 31% or so got no clear call; they are omitted. Calls follow the shape of the dose curve; as a rule, active = well fitted inhibition curve with a large enough effect; inconclusive = small, poorly fitted or top-dose-only effect; inactive = flat fitted curve, though single readings scatter. What follows is part of a selection rich in actives, with near analogues and random picks from the rest. Entries that show only a call come without a potency.
Potency is read from the fitted curve at half-maximal effect.

A short description of the test: Cytotoxic Profiling in HEK 293 Cell Line of Diverse Libraries Using Quantitative High-Throughput Screening. Also: nearly all actives have a fitted effect of over 60% in size. To be noted: HEK 293 viability, ATP luminescence (CellTiter-Glo), 48-72 h; series mostly up to 115 µM. From the text: Cell-based phenotypic screening is a commonly used approach to discover biological pathways, novel drug targets, chemical probes and high-quality hit-to-lead molecules. Many hits identified from high-throughput screening campaign are ruled out through a series of follow-up potency, selectivity/specificity, and cytotoxicity assays. Prioritization of molecules with little or no cytotoxicity for a more in-depth downstream evaluation influence the future direction of projects, so cytotoxicity profiling of the screening libraries at early stage is essential for increasing the likelihood of candidate success. In this study, we analyzed results from a cell-based cytotoxicity screening campaign, comprising nearly 10,000 compounds in NCATS annotated libraries, and over 100,000 compounds in a diversity library, evaluated in four normal cell lines (HEK 293, NIH 3T3, CRL-7250 and HaCat) and a cancer cell line (KB 3-1, a HeLa subline) with overall screening outcomes, hit rates, pan-activity and selectivity. For the annotated library, we also examined the primary targets and mechanistic pathways regularly associated with cell death. To our knowledge, this is the first study to use high-throughput screening to profile large libraries for cytotoxicity assessment in both normal and cancer cell lines. In summary, the results generated here constitutes a valuable resource for the scientific community and provides insight on identifying cytotoxic compounds with particular mechanisms of action, and prioritizing compounds with suitable cytotoxicity profile for further evaluation.
HEK 293 cells were seeded into white 1536-well plates using a Multidrop Combi peristaltic dispenser (ThermoFisher, Waltham, MA) at a density of 250 cells/well in 5 uL of medium respectively. A pintool (Kalypsys) was used to transfer 23 nL of compound solution to the 1536-well assay plates. After 48 or 72 hr incubation at 37 degree Celsius, 5% CO2 and 95% humidity, 2.5 uL of CellTiter-Glo (Promega) was dispensed into each well using a dispenser (Aspect Automation, St. Paul, MN) with solenoid valves (Lee Valves, Westbrook CT). Plates were left at room temperature for 10 min before imaging the ATP-coupled luminescence using a ViewLux microplate imager (PerkinElmer, Waltham, MA).
Take `COc1ccc(CC(=O)N2CCC(Cc3nc(-c4ccccc4)no3)CC2)cc1OC`: the Potency was 35.5 µM (active). The value for `Cc1ccc(NC(=O)CC2CCCN(c3cn[nH]c(=O)c3)C2)cc1F` (stereo unspecified) was “inactive”. With `COc1ccc(NC(=O)[C@@H]2C[C@@H](O)CN2C2CCN(C(=O)c3cccc(OC)c3)CC2)cc1`, the Potency result was “inactive”. The result for `COc1ccc(CC(=O)NC2CCN(c3ccc4nnc(C)n4n3)CC2)cc1` reads “inactive”. In the case of `CC(C)Oc1cccc(-c2n[nH]c3c2CC(=O)N(Cc2ccccc2)C3)c1`, the Potency result is “inactive”. Regarding `Cc1noc(C)c1[S+](=O)([O-])N1CCC(C(=O)N2CCC(c3nc4ccncc4[nH]3)C2)CC1` (stereo unspecified), the Potency entry is “inactive”.

In the case of `CN(CCNC(=O)C1CCCN(S(C)(=O)=O)CCC(=O)NCC1)C1CCCCC1` (stereo unspecified), the Potency result was “inactive”. As to `O=C(NCc1cccs1)c1nc(-c2cc(Cl)cc(Cl)c2)c2ccccn12`, the Potency result was “inactive”. Turning to `CNC(=O)c1cc(C)nc2onc(C3CCN(C(=O)c4ccc(C(F)(F)F)cc4)C3)c12` (stereo unspecified), the Potency result is “inactive”. As to `Cc1nc(CC(=O)N[C@@H]2COCC[C@H]2Oc2ccc(C#N)cc2)c(C)s1`, the Potency result was “inactive”.

For the molecule `COc1ccccc1-c1ccc(C(=O)O)cc1`, the Potency result was “inactive”.

Regarding `CC(C)c1nc(CCNC(=O)[C@H]2CNC[C@@H](C(=O)N3CCCC3)C2)cs1`, the Potency entry was “inactive”. Consider `O=C(Nc1ccccc1)O[C@@H]1CO[C@H]2[C@@H]1OC[C@@H]2NS(=O)(=O)c1cccc2cccnc12`, for which the Potency entry is “inactive”. `COC(=O)[C@H](Cc1ccc(OC)cc1)NC(=O)[C@H]1CN(C(=O)c2cccnc2)CCN1C(=O)NC1CCCCC1`: the Potency entry is “inactive”. The value for `NC(=O)[C@@H](Cc1ccccc1)NC(=O)[C@@]1(O)C[C@@H](O)[C@H](O)[C@@H](NC(=O)Nc2ccc(OC(F)(F)F)cc2)C1` was “inactive”; that for `O=C(Nc1cccn2nc(C3CCC3)nc12)c1cccc(F)c1` was 39.8 µM (active). The value for `CC(=O)N1CCC(NC[C@@H]2C=C(C)[C@H](Cc3nc4ccccc4n3C)C[C@H]2C(C)C)CC1` was “inactive”; that for `Cc1ccc(C)c2c(=O)cc(CN3CCN(CCn4cncn4)CC3)[nH]c12` was “inactive”; that for `O=C1CCCCC(CNC(=O)c2ccoc2)N1` (stereo unspecified) was “inactive”. For the molecule `CC1=C[C@@H](CNC(=O)C2CCCCC2)[C@H](C(C)C)C[C@H]1Cc1nc2ccc(F)cc2[nH]1`, the Potency was 28.2 µM (active).

For `CNC(=O)C1CCCCN1Cc1ccc(-c2cccs2)cc1` (stereo unspecified), the Potency was 28.2 µM (active). The result for `CCCc1nn(-c2cccc(F)c2)c(OC(C)=O)c1-c1ccc(NC(C)=O)cc1` reads “inactive”. With `CC1=C[C@@H](CN2CCN(CCO)CC2)[C@H](C(C)C)C[C@H]1Cc1nnc(-c2ccc(C)cc2)o1`, the Potency was 31.6 µM (active). As for `CO[C@H]1CN(C(C)C)[C@H]1C1CCN(C(=O)NCCc2ccccc2)CC1`, the Potency result is “inactive”.

Take `COc1ccccc1-c1nnc2ccc(C(=O)NC3CC3)cn12`: the Potency entry is “inactive”. The result for `COCC(=O)N1C[C@@H](COc2cccnc2)[C@H](c2ccccn2)C1` reads “inactive”. The result for `COCC(=O)N1CCC(C(=O)N2CCCC(c3nc4ncccc4[nH]3)C2)CC1` (stereo unspecified) reads “inactive”; that for `Cc1nc(CC(=O)N2C[C@@H](CN3CCCCCC3)[C@@H](CO)C2)cs1`, “inactive”; that for `Cc1cnc(C)n1CCN`, “inactive”. For the molecule `CN(Cc1ccc(OC(F)(F)F)cc1)Cc1ccc(-c2ccccc2)cc1`, the Potency entry was “inactive”. In the case of `O=C(O)CCc1cc2n(n1)CCCN(C(=O)CN1CCOC1=O)C2`, the Potency result was “inactive”. The value for `COc1cccc(CC(=O)NCCC2CCN(C(=O)Nc3ccc(C)cc3)CC2)c1` was “inactive”; that for `O=C(NCC1CCOCC1)Nc1cccc(Cl)c1` was “inactive”. The result for `CC(C)S(=O)(=O)N1CCC(N2CC(OCC3CC3)C23CCCCC3)CC1` (stereo unspecified) reads “inactive”; that for `COc1ccc(C(=O)N2CCC(n3cc(-c4nc(C(C)C)no4)nn3)CC2)cc1F`, “inactive”. With `O=C(CCC1CCN(C(=O)c2ccccc2F)CC1)Nc1cccc(Cl)c1`, the Potency was 12.6 µM (active). With `COc1ccc(OCc2nc(C)c(CCO)c(=O)n2CC(=O)NCc2ccc(F)cc2)cc1`, the Potency result is “inactive”. The result for `N#Cc1ccc(CN2CCC3(Cc4ccccc4NC3=O)C2)cc1` (stereo unspecified) reads 89.1 µM (active). The value for `O=C(NC[C@H]1O[C@@H](CO)[C@@H](O)[C@H]1N1CCOCC1)c1ccco1` was “inactive”; that for `Cc1nn(-c2cccc(Br)c2)c(C)c1[C@@H]1C=C[C@@H](NS(=O)(=O)c2ccccc2)C1` was 44.7 µM (active). The value for `O=C([C@@H]1C[C@H](Oc2cccnc2)CN1C(=O)Cc1cccc(F)c1)N1CCCC1` was “inactive”; that for `CC(C)(CC(=O)O)CC(=O)N[C@H]1CO[C@H]2[C@@H]1OC[C@@H]2n1nnnc1-c1ccccc1` was “inactive”. For the molecule `COc1cccc([S+](=O)([O-])N2CCC(C(=O)N3CCC(N4CCOCC4=O)CC3)CC2)c1`, the Potency result is “inactive”. In the case of `O=C(c1c(OCC2CC2)cc(=O)n2c1CCOCC2)N1CCCCCC1`, the Potency entry was “inactive”.

For `COc1ccccc1-c1ccc(CN2CCCCC2C(=O)NCc2cccc(Cl)c2)cc1` (stereo unspecified), the Potency is 22.4 µM (active). On to `OC1(CN2CCC(CCn3cccn3)CC2)CNCCOC1` (stereo unspecified), for which the Potency entry was “inactive”. The result for `CNC(=O)N1CCC2(CC1)CC(Cc1cccc(F)c1)CCO2` (stereo unspecified) reads “inactive”; that for `CCOC(=O)c1cccc(NC(=O)c2ccc3c(c2)N(C)C2CCCCN2C3=O)c1` (stereo unspecified), 35.5 µM (active). As to `Cc1cc(C)n(-c2ccc(NC(=O)CC[C@H]3NC(=O)c4ccccc4NC3=O)cc2)n1`, the Potency entry was “inactive”. The result for `Cc1nc(N2CCC(C(=O)NCc3ccc(C(C)C)cc3)CC2)cc(C(F)(F)F)n1` reads 31.6 µM (active). The value for `COc1ccccc1CN1CCc2nc(C(C)C)nc(-c3ccc(O)cc3)c2C1` was “inactive”.
